A short description of test [1]: qHTS assay to identify small molecule antagonists of the thyroid receptor (TR) signaling pathway (AID 743065). Further: series mostly up to about 70 µM; nearly all actives have a fitted effect of over 55% in size. The method in brief:
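GH3.TRE-Luc rat pituitary cells carrying two TR response elements driving luciferase were plated for 4 h, given compound plus 1 nM T3 (final), and incubated 23.5 h at 37 C. ONE-Glo luminescence measured reporter inhibition; CellTiter-Fluor fluorescence tracked cytotoxicity.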
On the technique in general: qHTS replaces the single test concentration by a dilution series.

The test system of test [2] is thyroid hormone receptor (rat, GH3 cells). Nature of the test: qHTS assay to identify small molecule agonists of the thyroid receptor (TR) signaling pathway (AID 743066; calls by dose curve).
In test [3] the target is Estrogen receptor (Homo sapiens) (UniProt P03372). As to the kind of experiment: qHTS assay to identify small molecule antagonists of the estrogen receptor alpha (ER-alpha) signaling pathway (AID 743069; active means well fitted curve in the direction sought with a large enough effect in the signal ratio in the repeat runs, not every such curve was filed as active; the % refers to the signal ratio). Summed up: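 Estradiol-stimulated ER-alpha-UAS-bla HEK293 cells, 18 hr compound exposure at 37C. LiveBLAzer B/G substrate, 2 hr RT, fluorescence read.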
Test [4] in a line: qHTS assay to identify small molecule antagonists of the estrogen receptor alpha (ER-alpha) signaling pathway - cell viability counter screen (AID 743074; calls by dose curve;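 further: HEK293 cells carrying ER-alpha-UAS-bla reporter stimulated with 17beta-estradiol; nearly all actives have a fitted effect of over 45% in size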).
The target in test [5] is Estrogen receptor (Homo sapiens) (UniProt P03372). As to the kind of experiment: qHTS assay to identify small molecule agonists of the estrogen receptor alpha (ER-alpha) signaling pathway (AID 743075; calls by dose curve;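 further: HEK293 GripTite cells with ER-alpha and UAS-driven beta-lactamase reporter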).
For test [6] the target is unchanged. As to the kind of experiment: qHTS assay to identify small molecule agonists of the estrogen receptor alpha (ER-alpha) signaling pathway using the BG1 cell line (AID 743079). Further: nearly all actives have a fitted effect of over 20% in size.
Test [7] in a line: qHTS assay to identify small molecule antagonists of the estrogen receptor alpha (ER-alpha) signaling pathway using the BG1 cell line (AID 743080; calls by dose curve;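 further: BG1 cells stimulated with 17beta-estradiol alongside compound; series mostly up to about 70 µM; nearly all actives have a fitted effect of over 25% in size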). Summed up: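 Seeding, 24 h rest, compound transfer from DMSO, 17beta-estradiol addition, 21.5 h incubation, CellTiter-Fluor (30 min, 37 C), then ONE-Glo (30 min, room temperature): this sequence was run on BG1-Luc-4E2 reporter cells.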

Test [8] in a line: qHTS assay to identify small molecule antagonists of the estrogen receptor alpha (ER-alpha) signaling pathway using the BG1 cell line - cell viability counter screen (AID 743081).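 Further: compound given together with 17beta-estradiol as the ER stimulus; nearly all actives have a fitted effect of over 45% in size.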 Further: potency means the concentration at half of the fitted maximal effect.
A further test concerns the target Aromatase (Homo sapiens) (UniProt P11511). Nature of the test: qHTS assay to identify aromatase inhibitors (AID 743083). Further: series mostly up to about 70 µM; nearly all actives have a fitted effect of over 55% in size.
Test [9] is described as follows: qHTS assay to identify aromatase inhibitors - cell viability counter screen (AID 743084).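 Further: cells stimulated with testosterone during compound exposure; nearly all actives have a fitted effect of over 55% in size.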 Further: potency means the concentration at half of the fitted maximal effect.

Records with an inconclusive call do not appear. A number with no mark means an inactive call. Activity calls are given as the source filed them. Unless noted, the call rests on the fitted dose curve; in most records, active means well fitted curve in the direction sought with a large enough effect in the repeat runs; inconclusive means weak or mixed curves; inactive means no such curve, though single readings can be large; an effect the other way counts as inactive or inconclusive.

Sequence of Estrogen receptor (Homo sapiens) (P03372 whole entry, looked up): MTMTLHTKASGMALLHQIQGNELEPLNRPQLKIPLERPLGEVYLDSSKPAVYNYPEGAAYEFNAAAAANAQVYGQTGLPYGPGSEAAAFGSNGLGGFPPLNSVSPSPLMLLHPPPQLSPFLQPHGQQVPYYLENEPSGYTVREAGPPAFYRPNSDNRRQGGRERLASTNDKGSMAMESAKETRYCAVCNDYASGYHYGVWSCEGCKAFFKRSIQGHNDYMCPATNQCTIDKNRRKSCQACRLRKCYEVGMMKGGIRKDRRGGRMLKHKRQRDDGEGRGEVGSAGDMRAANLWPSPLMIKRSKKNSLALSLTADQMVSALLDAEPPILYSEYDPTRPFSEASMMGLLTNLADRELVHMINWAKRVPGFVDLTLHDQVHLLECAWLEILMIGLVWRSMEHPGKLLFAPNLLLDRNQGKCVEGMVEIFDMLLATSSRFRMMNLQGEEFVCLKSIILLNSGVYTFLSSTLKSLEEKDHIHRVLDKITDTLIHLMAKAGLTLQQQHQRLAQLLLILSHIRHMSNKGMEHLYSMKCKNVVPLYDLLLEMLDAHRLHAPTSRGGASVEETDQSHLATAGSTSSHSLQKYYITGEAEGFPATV
Sequence of Aromatase (Homo sapiens) (P11511 whole entry, looked up): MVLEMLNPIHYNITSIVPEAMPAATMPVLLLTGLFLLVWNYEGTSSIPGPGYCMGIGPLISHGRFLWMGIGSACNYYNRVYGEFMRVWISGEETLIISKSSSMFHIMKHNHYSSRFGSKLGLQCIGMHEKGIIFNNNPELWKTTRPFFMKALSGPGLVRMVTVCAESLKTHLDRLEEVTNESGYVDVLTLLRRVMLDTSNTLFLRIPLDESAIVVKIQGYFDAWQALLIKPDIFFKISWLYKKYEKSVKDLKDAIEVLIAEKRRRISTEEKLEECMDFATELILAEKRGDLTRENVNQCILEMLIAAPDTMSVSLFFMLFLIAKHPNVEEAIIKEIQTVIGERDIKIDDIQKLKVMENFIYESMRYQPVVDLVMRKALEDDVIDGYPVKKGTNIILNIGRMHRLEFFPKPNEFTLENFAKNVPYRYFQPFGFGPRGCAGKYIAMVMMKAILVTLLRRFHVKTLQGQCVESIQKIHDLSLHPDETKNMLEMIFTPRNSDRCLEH

In the case of `O=C(O)c1ccccc1-n1cc(C(=O)O)c(=O)c2cc(Nc3c(F)cc(F)cc3Cl)c(Cl)cc21`, the Potency entry in test [1], in test [3], in test [5], in [6], in [7] and in [8] was “inactive” each time. The Potency result (with Aromatase (Homo sapiens); in [9]) was “inactive” each time. The call in test [2] and in test [4] was inactive.

With `CCCC(=O)OCc1ccccc1`, the Potency entry in test [1], in test [3], in test [5], in [6], in test [7] and in test [8] was “inactive” each time. Besides, the Potency result (with Aromatase (Homo sapiens); in test [9]) was “inactive” each time. Further, the result in test [2] and in test [4] was inactive.

`O=C(Cl)c1cc(Cl)cc(Cl)c1`: the Potency entry in [1], in [3], in [5], in test [6], in test [7] and in [8] was “inactive” in each case. The Potency result in the test with Aromatase (Homo sapiens) was “inactive”. In addition, the molecule was classed as inactive in [2] and in test [4].

As for `CC1(C)CC(O)CC(C)(C)N1[O]`, the Potency result in test [1], in [3], in test [5], in test [6], in [7] and in [8] was “inactive” each time. The Potency entry (with Aromatase (Homo sapiens); in test [9]) was “inactive” in each case. For the same molecule, the result in test [2] and in [4] was inactive.

With `C=CC(=O)OCCCCCCCCCC`, the Potency entry in [1], in test [3], in test [5], in [6], in test [7] and in test [8] was “inactive” each time. The Potency result (with Aromatase (Homo sapiens); in [9]) was “inactive” each time. The molecule was classed as inactive in test [2] and in [4].

On to `CNc1ccccc1`, for which the Potency result in [1], in test [3], in test [5], in test [6], in test [7] and in test [8] was “inactive” throughout. Also, the Potency result (in the test with Aromatase (Homo sapiens); in [9]) was “inactive” each time. For the same molecule, the outcome in test [2] and in test [4] was inactive.

With `CC(=O)c1cccnc1`, the Potency entry in [1], in test [3], in test [5], in test [6], in test [7] and in test [8] was “inactive” throughout. The Potency entry (with Aromatase (Homo sapiens); in test [9]) was “inactive” each time. Besides, the molecule was classed as inactive in test [2] and in test [4].

With `CCCCCCCCCCCCCCCCN`, the Potency entry in test [1], in test [3], in test [5], in test [6], in test [7] and in test [8] was “inactive” throughout. The Potency result (with Aromatase (Homo sapiens); in [9]) was “inactive” each time. Moreover, the result in [2] and in test [4] was inactive.

In the case of `O=C1c2ccccc2C(=O)C1c1ccc2cc(S(=O)(=O)O)cc(S(=O)(=O)O)c2n1`, the Potency result (in test [1]; in [3]; in test [5]; in test [6]; in [7]; in the test with Aromatase (Homo sapiens)) was “inactive” throughout. Further, the molecule was called inactive in [2] and in test [4]. For the same molecule, the Potency was 52.5 µM (active) in [8] and 29.5 µM (active) in test [9].

Take `O=C(O)CCc1nc2ccccc2[nH]1`: the Potency result in test [1], in test [3], in test [5], in test [6], in test [7] and in test [8] was “inactive” throughout. Also, the Potency entry (with Aromatase (Homo sapiens); in test [9]) was “inactive” throughout. In addition, the result in test [2] and in [4] was inactive.

Turning to `O=C1C=CCCC1`, the Potency result in test [1], in [3], in test [5], in test [6], in test [7] and in [8] was “inactive” each time. The Potency entry (in the test with Aromatase (Homo sapiens); in [9]) was “inactive” throughout. In addition, the result in test [2] and in [4] was inactive.

As to `CCCCCC1CCC(=O)O1` (stereo not drawn), the Potency entry in test [1], in test [3], in test [5], in test [6], in [7] and in [8] was “inactive” each time. The Potency entry (in the test with Aromatase (Homo sapiens); in test [9]) was “inactive” each time. In addition, the molecule was classed as inactive in test [2] and in [4].

With `NC(=O)c1ccccc1C(N)=O`, the Potency result in test [1], in test [3], in test [5], in test [6], in test [7] and in test [8] was “inactive” in each case. Also, the Potency result (with Aromatase (Homo sapiens); in test [9]) was “inactive” each time. The result in test [2] and in [4] was inactive.

On to `CCCCCCOC(=O)c1ccccc1`, for which the Potency result in [1], in test [3], in [5], in test [6], in [7] and in [8] was “inactive” in each case. The Potency result (in the test with Aromatase (Homo sapiens); in [9]) was “inactive” each time. Also, the molecule was classed as inactive in test [2] and in [4].

For the molecule `CC(COc1ccccc1)NC(C)C(O)c1ccc(O)cc1` (stereo not drawn), the Potency result in [1], in [3], in test [5], in [6], in [7] and in test [8] was “inactive” throughout. Further, the Potency entry (with Aromatase (Homo sapiens); in test [9]) was “inactive” each time. Besides, the molecule was classed as inactive in test [2] and in [4].

Consider `C=CCCC`, for which the Potency entry in [1], in test [3], in [5], in test [6], in [7] and in test [8] was “inactive” throughout. The Potency result (in the test with Aromatase (Homo sapiens); in [9]) was “inactive” throughout. The molecule was classed as inactive in [2] and in [4].

In the case of `O=[N+]([O-])c1cccc(I)c1`, the Potency entry in [1], in test [3], in test [5], in [6], in test [7] and in test [8] was “inactive” in each case. For the same molecule, the Potency entry (with Aromatase (Homo sapiens); in [9]) was “inactive” throughout. The molecule was classed as inactive in test [2] and in [4].

As to `SCCOCCOCCS`, the Potency entry in test [1], in test [3], in test [5], in test [6], in [7] and in test [8] was “inactive” in each case. Also, the Potency entry (in the test with Aromatase (Homo sapiens); in test [9]) was “inactive” each time. Further, the call in test [2] and in test [4] was inactive.

On to `O=C(O)c1cc(C(=O)O)c(C(=O)O)cc1C(=O)O`, for which the Potency entry in test [1], in test [3], in test [5], in test [6], in [7] and in [8] was “inactive” in each case. Further, the Potency result (in the test with Aromatase (Homo sapiens); in test [9]) was “inactive” throughout. Further, the molecule was classed as inactive in test [2] and in test [4].

`CCCCCCCCCCCC(=O)OCC`: the Potency entry in [1], in test [3], in test [5], in test [6], in test [7] and in test [8] was “inactive” throughout. For the same molecule, the Potency entry (with Aromatase (Homo sapiens); in test [9]) was “inactive” each time. Moreover, the molecule was classed as inactive in test [2] and in [4].

Turning to `Cc1ccc(NC=O)c(C)c1`, the Potency entry in test [1], in test [3], in [5], in [6], in test [7] and in test [8] was “inactive” throughout. For the same molecule, the Potency result (in the test with Aromatase (Homo sapiens); in test [9]) was “inactive” throughout. Moreover, the molecule was called inactive in [2] and in test [4].

For `OCCc1ccncc1`, the Potency result in [1], in test [3], in [5], in test [6], in [7] and in test [8] was “inactive” throughout. In test [9], the Potency entry was “inactive”. Besides, the outcome in [2] and in [4] was inactive.

Consider `S=c1[nH][nH]c(=S)s1`, for which the Potency entry in test [1], in [3], in [5], in [6], in test [7] and in test [8] was “inactive” in each case. The Potency result (with Aromatase (Homo sapiens); in test [9]) was “inactive” in each case. In addition, the call in test [2] and in [4] was inactive.

As for `OCCCO`, the Potency entry in [1], in test [3], in [5], in test [6], in [7] and in test [8] was “inactive” throughout. Further, the Potency entry (with Aromatase (Homo sapiens); in test [9]) was “inactive” throughout. The result in [2] and in test [4] was inactive.
